Screening data deposited in PubChem by The Scripps Research Institute Molecular Screening Center.
The list is not random: actives were taken first. Their share in the collection is about 1.8%.
PME-1 primary: PME-1 inhibitors via competitive probe labeling, primary screen, biochemical, fluorescence polarization, FP-Rh probe, HTS. Protein phosphatase methylesterase 1 (Homo sapiens), Q9Y570. recombinant PME-1. inhibition, % at 5.9 µM. 320,000 tested, 0.53% active. AID 2130, 2009;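 active = inhibition above the campaign mean of all compounds plus 3 SD, cut at about 26% in these data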;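 also: competitive labeling of PME-1 active site by serine hydrolase directed probe; inhibitors block probe labeling so polarization falls and inhibition rises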
LYPLA1 inh: LYPLA1 inhibitors, primary screen, counter-screen for PME1 inhibitor project, biochemical, fluorescence polarization, FP-Rh probe ABPP | Acyl-protein thioesterase 1 (Homo sapiens), O75608 | recombinant LYPLA1 | inhibition, % at 5.9 µM | 320,000 tested, 0.16% active | AID 2174, 2009;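 active = inhibition above the mean of all tested compounds plus 3 SD, set per campaign, cut at about 14% in these data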;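 also: inhibitors block serine hydrolase probe labeling of LYPLA1 so polarization falls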
PAD4 inh: human PAD4 inhibitors, primary screen, biochemical, fluorescence polarization, 1536-well format; Protein-arginine deiminase type-4 (Homo sapiens), Q9UM07; inhibition, % at 6.36 µM; 330,000 tested, 0.41% active; recombinant PAD4, RCA probe fluorescence polarization; AID 485272, 2010;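 active = percent inhibition above a cutoff equal to the mean of all tested compounds plus 3 SD, cut at about 15% in these data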
Fam108B counter: mouse Fam108B serine hydrolase inhibitors, primary screen, counter-screen for RBBP9 inhibitor project, biochemical, fluorescence polarization | recombinant Fam108B, FP-Rh probe fluorescence polarization | 300,000 tested, 0.33% active | inhibition, % at 9.51 µM;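 active = inhibition above the screen mean inhibition plus 3 SD, computed separately per campaign, cut at about 18% in these data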;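 also: inhibitors lower polarization as less probe binds the enzyme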
GSTO1 inh: inhibitors of recombinant GSTO1, primary screen, counter-screen for RBBP9 inhibitor project, biochemical, fluorescence polarization. activity-based probe fluorescence polarization. inhibition, % at 5.96 µM. 300,000 tested, 1.1% active. AID 1974, 2009;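 active = inhibition above the campaign mean inhibition plus 3 SD, cut at about 35% in these data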
Target sequence (P78417 whole entry, looked up): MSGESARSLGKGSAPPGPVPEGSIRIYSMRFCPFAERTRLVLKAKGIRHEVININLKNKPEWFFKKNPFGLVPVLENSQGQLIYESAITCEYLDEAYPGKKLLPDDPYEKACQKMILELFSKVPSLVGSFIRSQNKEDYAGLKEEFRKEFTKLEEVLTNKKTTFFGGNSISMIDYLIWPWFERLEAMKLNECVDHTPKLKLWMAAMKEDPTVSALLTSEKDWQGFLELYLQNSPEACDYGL
LYPLA2 counter: LYPLA2 inhibitors, primary screen, counter-screen for PME1 inhibitor project, biochemical, fluorescence polarization, FP-Rh probe ABPP; recombinant LYPLA2; inhibition, % at 5.9 µM; 320,000 tested, 0.38% active; AID 2177, 2009;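 active = inhibition above the screen-wide mean plus 3 SD, limit set per campaign, cut at about 26% in these data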
Target sequence (O95372 whole entry, looked up): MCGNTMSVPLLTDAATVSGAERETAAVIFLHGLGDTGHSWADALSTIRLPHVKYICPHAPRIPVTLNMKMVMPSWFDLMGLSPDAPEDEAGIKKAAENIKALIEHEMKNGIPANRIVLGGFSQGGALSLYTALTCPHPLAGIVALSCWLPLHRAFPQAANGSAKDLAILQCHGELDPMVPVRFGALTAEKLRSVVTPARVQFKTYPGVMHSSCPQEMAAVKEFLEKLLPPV
Fam108b confirm: mouse Fam108b serine hydrolase inhibitors, confirmation, counter-screen for RBBP9 inhibitor project, biochemical, fluorescence polarization, triplicate; shares compounds with Fam108B counter; recombinant Fam108b, FP-Rh probe fluorescence polarization; inhibition, % at 9.51 µM; 930 tested, 44% active;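 active = inhibition above a limit from the primary screen, the mean over all compounds plus 3 SD, cut at about 19% in these data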;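 also: inhibitors free the probe so polarization falls as inhibition rises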
A number is an active result; n = inactive; x = no result shown.

SMILES | PME-1 primary | LYPLA1 inh | PAD4 inh | Fam108B counter | GSTO1 inh | LYPLA2 counter | others
Cc1[nH]c2ccccc2c1/C=N/Nc1ccccc1[N+](=O)[O-] | 46.8 | n | n | 22.3 | n | n | Fam108b confirm=n
Nc1ccc(C#Cc2ccc3sc4ccccc4c(=O)c3c2)cc1 | n | n | n | 22 | n | n | Fam108b confirm=n
CC1=C(C)CC2(SC1)C(=O)N(c1ccccc1)N=C2N (stereo not given) | n | n | n | n | n | n
Cc1cc(C)cc(N=Cc2ccc([N+](=O)[O-])s2)c1 | n | n | n | n | 35.6 | n
COc1ccc(C2CC(=O)Oc3cc(O)ccc32)cc1 (stereo not given) | x | x | n | x | x | x
Cc1ccc(C(=O)OCC(=O)c2c[nH]c3ccccc23)cc1 | n | n | n | n | n | n
NS(=O)(=O)c1ccc(N=Nc2c(-c3ccccc3)[nH]n(-c3nc(-c4ccccc4)cs3)c2=O)cc1 | n | n | n | 33.2 | n | n | Fam108b confirm=n
COc1ccc(OC)c(NC(=O)Nc2ccc(Cl)cc2)c1 | n | n | n | 23 | n | n | Fam108b confirm=n
COc1ccccc1Nc1nc(-c2sc(NC(=O)c3ccc([N+](=O)[O-])cc3)nc2C)cs1 | n | n | n | 24.8 | n | n
COc1ccc(Nc2nc(N)c(C(=O)c3ccc(F)cc3)s2)cc1 | n | n | n | 49.6 | n | n | Fam108b confirm=n
O=C(COC(=O)CCc1c[nH]c2ccccc12)Nc1cc([N+](=O)[O-])ccc1Cl | n | n | n | n | n | n
CCCOc1ccc([C@@H]2C3CN(C(=O)OCC)CC=C3C(C#N)=C(N)C2(C#N)C#N)cc1OC (stereo not given in full) | 47.8 | n | n | n | n | n
Oc1ccc(Nc2nc3ccccc3nc2Nc2ccc(O)cc2)cc1 | 33.0 | n | n | 44.7 | n | n | Fam108b confirm=n
O=C1C2C3C=CC(C3)C2C(=O)N1CNc1ccc(O)cc1 (stereo not given) | 44.5 | n | 33.0 | 32.9 | 93.3 | n | Fam108b confirm=n
O=C(Oc1ccc(OC(=O)c2ccncc2)cc1)c1ccncc1 | n | n | n | n | 35.0 | n
Cc1ccc(NC(=O)COn2nnc3ccc(S(=O)(=O)N(C)C)cc32)cc1F | n | n | n | n | 35.8 | n
COc1ccccc1NC(=O)Nc1ccc(NC(=O)c2ccccc2O)cc1 | n | n | n | 21 | n | n | Fam108b confirm=n
CCN1CCN(Cc2ccc(NC(=O)Nc3ccccc3OC)cc2)CC1 | n | n | n | n | n | n
COc1ccccc1CNC(=O)CCC(=O)n1ncc2cc(C)ccc21 | n | n | n | n | n | n
O=c1[nH]n(-c2cccc3cccnc23)c(=O)c2ccccc12 | n | n | n | n | n | n
O=C(Cn1cnc2ccccc21)NCCCN1CCOCC1 | n | n | n | n | n | n
CN(CCOc1ccccc1)C(=O)c1ccc(Cl)c(S(=O)(=O)N2CCCCC2)c1 | n | n | n | x | x | n
O=C(CSc1nnnn1C1CC1)N1CCN(c2ccccc2F)CC1 | n | n | n | x | x | n
O=C(NCC1CCCO1)C(=O)N/N=C/c1ccc(OCc2ccccc2Cl)cc1 (stereo not given) | n | n | n | n | n | n
Cc1ccc(N=Nc2ccc3ccccc3c2O)cc1 | n | n | n | 28.5 | n | n | Fam108b confirm=n
SMILES | PME-1 primary | LYPLA1 inh | PAD4 inh | Fam108B counter | GSTO1 inh | LYPLA2 counter | others
CCN(CC)C(=O)Cn1cc(C(=O)C(=O)N2CCN(c3ccccc3)CC2)c2ccccc21 | n | n | n | n | n | n
O=C(COC(=O)Cc1c(Cl)cccc1Cl)NCCC1=CCCCC1 | n | n | n | n | n | n
CCCc1ccc(C2C3=C(CC(C)(C)CC3=O)NC3=C2C(=O)c2ccccc23)cc1 (stereo not given) | n | n | n | 24 | n | n | Fam108b confirm=n
COc1ccccc1N(Cc1ccccc1)S(=O)(=O)c1cccc(C(=O)Nc2ccc(C)cn2)c1 | n | n | n | n | n | n
O=C(O)C(S)C(S)C(=O)O (stereo not given) | n | n | n | 21 | 64 | n | Fam108b confirm=n
O=C(c1cc([N+](=O)[O-])ccc1N1CCCCC1)N1CCCCC1 | n | n | n | 38.5 | n | n | Fam108b confirm=n
COc1ccc2c(Cl)c(C(=O)N/N=C/c3c(C)[nH]c4ccccc34)sc2c1 | 32 | n | n | 33 | n | n | Fam108b confirm=21
O=C(Cn1cnc2cc([N+](=O)[O-])ccc2c1=O)NCc1ccccc1 | n | n | n | n | n | n
COc1cccc(N=Nc2ccc3ccccc3c2O)c1 | n | n | n | 19.3 | n | n | Fam108b confirm=n
Cc1cccc(S(=O)(=O)Nc2cccc3c2C(=O)c2ccccc2-3)c1 | n | n | n | n | n | n
CN(Cc1ccc(Cl)cc1)C(=O)CCl | n | n | n | n | 86 | n
COc1ccccc1NC(=O)Nc1nc(CC(=O)Nc2ccc(F)c(F)c2)cs1 | n | n | n | 20.2 | n | n | Fam108b confirm=n
N#Cc1cccc(NC(=O)CSc2ccc3c4c(cccc24)C(=O)c2ccccc2-3)c1 | n | n | n | 35.3 | 36.2 | n | Fam108b confirm=21.4
COc1ccc(-c2noc(CCC(=O)N3CCN(c4ccccc4)CC3)n2)cc1 | x | x | n | x | x | x
Oc1cc(Br)ccc1C=Nc1ccc(N2CCCCC2)cc1 | n | n | n | n | 53.0 | n
O=S(=O)(c1c(F)cccc1F)N1CCN(C(=S)NCc2ccc3c(c2)OCO3)CC1 | n | n | n | 24.9 | n | n | Fam108b confirm=n
C#CCOCCOCCOCCNc1nc(N2CCN(C(=O)CCCCCCCCCCNC(=O)[C@H]([C@@H](C)CC)n3cc(CCCCN=C(N)N)nn3)CC2)nc(N2CCN(C(=O)CCCCCCCCCCNC(=O)[C@H](CO)n3cc(CCCCCN)nn3)CC2)n1 | n | n | n | n | n | n
Cc1cccc(C)c1NC(=O)Cn1c(CN2CCCCC2)nc2ccccc2c1=O | n | n | n | 20.8 | n | n | Fam108b confirm=n
O=C(Nc1ccc(N2CCCCC2)c(Cl)c1)c1ccc(N2CCOCC2)c([N+](=O)[O-])c1 | n | n | n | 19 | n | n | Fam108b confirm=n
O=C(NN1C(=O)/C(=C\c2ccc(O)c([N+](=O)[O-])c2)SC1=S)c1ccccc1Cl | n | n | n | 24.7 | n | n | Fam108b confirm=19.9
CCOC(=O)N1CCC(NC(=O)CS(=O)(=O)Cc2nc(-c3cccc(Cl)c3)oc2C)CC1 | n | n | n | n | n | n
Cc1ccc(S(=O)(=O)n2c(=O)oc3ccccc32)cc1 | n | n | n | n | n | n
CCCCCNC(=O)c1ccc2c(=O)[nH]c3c(C(=O)NCC4CCCO4)sc(=S)n3c2c1 (stereo not given) | n | n | n | 21.3 | n | n | Fam108b confirm=n
